The record followed here is PubChem BioAssay (NCATS).

Results filed as inconclusive are left out. Entries that show only a call come without a potency. Active and inactive are the calls of the source. The call rests on the fitted dose curve; in most records, active means well fitted inhibition curve with a large enough effect; inconclusive means small, poorly fitted or top-dose-only effect; inactive means flat fitted curve, though single readings scatter.
Potency means the concentration at half of the fitted maximal effect.

Chain of Glutathione peroxidase 1 (Homo sapiens) (P07203 whole entry, looked up): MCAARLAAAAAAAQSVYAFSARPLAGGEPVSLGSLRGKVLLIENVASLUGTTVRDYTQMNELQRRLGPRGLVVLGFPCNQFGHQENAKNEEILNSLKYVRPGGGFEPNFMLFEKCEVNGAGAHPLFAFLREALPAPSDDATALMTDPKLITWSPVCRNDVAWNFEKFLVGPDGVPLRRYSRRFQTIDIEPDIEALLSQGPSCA

This test addresses Glutathione peroxidase 1 (Homo sapiens) (UniProt P07203). Put plainly: Primary qHTS Assay for Inhibitors of Recombinant Selenoprotein Glutathione Peroxidase 1 (GPX1) (AID 1845191). Further: nearly all actives have a fitted effect of over 65% in size. Conditions: recombinant GPX1, GR-coupled NADPH fluorescence, 15 min; series mostly up to 48.8 µM. An excerpt: Assay Provider: Elias S.J. Arner MD PhD.
Department of Medical Biochemistry and Biophysics
Karolinska Institutet, Solna, Stockholm, Sweden
Selenoprotein glutathione peroxidases (GPX), like the ubiquitously expressed GPX1 and the ferroptosis modulator GPX4, enact their antioxidant activities by reducing hydroperoxides using glutathione. […] GPX1 and GPX4 inhibitors have thus shown promise as anti-cancer agents. Existing inhibitors are often promiscuous, or modulate GPX activity only indirectly, so novel direct inhibitors identified through screening against GPX1 and GPX4 could be valuable. Here, we developed optimized glutathione reductase (GR)-coupled GPX assays for the biochemical high-throughput screen (HTS) of almost 12,000 compounds with known mechanisms of action. Initial hits were triaged using a GR counter-screen, assessed for isoform specificity using a separate GPX2 assay, and were assessed for general selenocysteine-targeting activity using a thioredoxin reductase (TXNRD1) assay. With this suite of assays, we identified novel GPX1/GPX2- and GPX4-specific inhibitors and can here present a validated pipeline for future discovery research for selenoprotein-targeting agents.
SEQUENCE No. (e.g., 1, 2, 3, etc.); […] (e.g., Cells, Incubation, Reagent, etc.); VALUE; DESCRIPTION.
1; Reagent 1; 3 uL; GPx1 enzyme or no enzyme control in 1536-well, black, solid Greiner assay plate.
2; Compound; 25 nL; Kalypsis pin tool (Wako USA) equipped with a 1536-well pin head.
3; Incubation; 30 min; room temperature.
4; Reagent 2; 1 uL; 10 nM GPX1, 1 mM GSH, 0.5 mM CHP, 0.5 mM NADPH, 100 nM GR, 0.01% BSA substrate
5; Detection; Fluorescence; ViewLux microplate reader, excitation 340 nm and emission 450 nm.
6; Incubation; 15 min; room temperature.
7; Detection; Fluorescence; ViewLux microplate reader, excitation 340 nm and emission 450 nm.
NOTES (numbers refer to Sequence numbers above)
1. 3 uL of 16.66 nM GPX1 and 0.016% BSA in assay buffer (50 mM Tris-HCl, 2 mM EDTA (pH 7.5), 150 mM NaCl) was added to columns 3-48 of 1536-well assay plates using a BioRAPTR Flying Reagent Dispenser (Let's Go Robotics (LGR), Carlsbad, CA). A no-enzyme control (0.01% BSA in TES assay buffer) was added to columns 1-2.
2. 25 nL of test compounds and DMSO controls were added to each well with a pin tool (Kalypsys).
3. The assay plates were incubated for 30 minutes at room temperature.
4. 1 uL of master mix (500 nM glutathione reductase (GR), 5 mM reduced glutathione (GSH), 2.5 mM NADPH in assay buffer) was added. 1 uL of cumene hydroperoxide (CHP) ([2.5 mM] in 50% EtOH) was then added within 5 minutes to initiate the reaction. Final concentrations were: 10 nM GPX1, 1 mM GSH, 0.5 mM CHP, 0.5 mM NADPH, 100 nM GR, 0.01% BSA.
5. Initial fluorescence readout (t=0) at 340/450 nm was measured using a ViewLux multimodal detector (PerkinElmer, Waltham, MA).
7. Endpoint fluorescence readout (t=15) at 340/450 nm was measured 15 min after room temperature incubation.
On the technique in general: In qHTS, concentration-response curves come from the screen itself.
Take `C=C/C=C\CC1=C(C)[C@@H](OC(=O)[C@H]2[C@H](C=C(C)C)C2(C)C)CC1=O`: the Potency entry was “inactive”.

For `c1ccc(CCNCc2ccccc2)cc1`, the Potency entry was “inactive”. `C=C(C)[C@@H]1CCC(C)=C[C@H]1c1c(O)cc(CCCCC)cc1O`: the Potency result is “inactive”. `C[N+]1([O-])[C@H]2CC(OC(=O)C(CO)c3ccccc3)C[C@H]1[C@H]1O[C@H]12` (stereo not given in full): the Potency entry is “inactive”. `c1cc2c(cc1C1OC[C@@H]3C(c4ccc5c(c4)OCO5)OC[C@H]13)OCO2` (stereo not given in full): the Potency result is “inactive”. In the case of `CC1(C)C(=O)N(c2ccc(C#N)c(C(F)(F)F)c2)C(=S)N1Cc1ccc(-c2cn[nH]n2)cc1`, the Potency entry is “inactive”.

As for `CNC(C)CC1CCCC1` (stereo not given), the Potency result was “inactive”.

As to `CCCCCCCCCC(=O)OC1CC[C@H]2[C@@H]3CCC4=CC(=O)CC[C@@H]4[C@H]3CC[C@]12C` (stereo not given in full), the Potency entry was “inactive”. Consider `CC(C)(O)/C=C\C(=O)[C@](C)(O)[C@H]1[C@H](O)C[C@]2(C)[C@@H]3CC=C4[C@@H](C=C(O)C(=O)C4(C)C)[C@]3(C)C(=O)C[C@@]12C`, for which the Potency result was “inactive”. On to `CCN1CCN(C(c2ccc(Cl)cc2)c2ccc(Cl)cc2)CC1`, for which the Potency result was “inactive”. As to `C[C@@]12OC(=O)[C@]1([C@@H](O)[C@@H]1C=CCCC1)NC(=O)[C@@H]2CCCl`, the Potency result was “inactive”. On to `C[C@@H]1CC[C@@]2(OC1)O[C@H]1C[C@H]3[C@@H]4CC=C5C[C@@H](O[C@@H]6O[C@H](CO)[C@@H](O[C@@H]7O[C@@H](C)[C@H](O)[C@@H](O)[C@H]7O)[C@H](O)[C@H]6O[C@@H]6O[C@@H](C)[C@H](O)[C@@H](O)[C@H]6O)CC[C@]5(C)[C@H]4CC[C@]3(C)[C@H]1[C@@H]2C`, for which the Potency entry was “inactive”.

Turning to `CCN(C)C(C)C(O)c1ccccc1` (stereo not given), the Potency entry was “inactive”. Turning to `CCN1C[C@@]2(COC)C3[C@@H](OC)C4[C@@H]1[C@@]3(C1C[C@]3(O)[C@H](OC(=O)c5ccccc5)C1[C@]4(OC(C)=O)[C@@H](O)[C@@H]3OC)[C@@H](OC)C[C@H]2O` (stereo not given in full), the Potency entry is “inactive”. The value for `CC(=O)[C@@]1(O)CC[C@H]2[C@@H]3CCC4=CC(=O)CC[C@@H]4[C@H]3CC[C@@]21C` was “inactive”; that for `C/C1=C/C[C@@H](/C(C)=C/c2csc(C)n2)OC(=O)C[C@H](O)C(C)(C)C(=O)[C@H](C)[C@@H](O)[C@@H](C)CCC1` was “inactive”; that for `CN1CCC2=C(C1)C(c1ccccc1)c1ccccc12` (stereo not given) was “inactive”.

Consider `Cn1c(COP(=O)(NCCBr)NCCBr)cnc1[N+](=O)[O-]`, for which the Potency result is “inactive”. The value for `CNC(C)[C@@H](O)c1ccc(O)cc1` (stereo not given in full) was “inactive”; that for `C=C[C@H]1CN2CC[C@H]1C[C@H]2[C@H](O)c1ccnc2ccccc12` was “inactive”. The value for `COC(=O)[C@]12CCC(C)(C)C[C@H]1[C@H]1C(=O)C=C3[C@@]4(C)C=C(C#N)C(=O)C(C)(C)[C@@H]4CC[C@@]3(C)[C@]1(C)CC2` was “inactive”; that for `CC1CCCC(O)CCCCCc2cc(O)cc(O)c2C(=O)O1` (stereo not given) was “inactive”; that for `CCCCCCCCCCCCNCCNCCNCC(=O)O` was “inactive”. For the molecule `CC1(C)CC(O)CC(C)(C)N1O`, the Potency entry is “inactive”. For `CC(COc1ccc(Oc2ccccc2)cc1)Oc1ccccn1` (stereo not given), the Potency result was “inactive”. Take `O=C(O)c1ccnc2cc(C(OCCN3CCC(F)(F)CC3)c3ccccc3Cl)[nH]c12` (stereo not given): the Potency result was “inactive”. Then `CC(Cc1ccc2c(c1)OCO2)NCC(O)c1ccc(O)c(O)c1` (stereo not given), with “inactive”; and `O1[As]2O[As]1O2`, with “inactive”. Take `Cc1cc(C2=NOC(c3cc(Cl)cc(Cl)c3)(C(F)(F)F)C2)ccc1C(=O)NCC(=O)NCC(F)(F)F` (stereo not given): the Potency result is “inactive”.

Regarding `O=C(O)C1=CCCN(CCOC(c2ccc(C(F)(F)F)cc2)c2ccc(C(F)(F)F)cc2)C1`, the Potency result was “inactive”. As to `CC(=O)C1=C(O)[C@@H]2[C@H]3c4c[nH]c5cccc(c45)C[C@H]3C(C)(C)N2C1=O`, the Potency entry is “inactive”. Take `CC(=O)O[C@@]12CO[C@@H]1C[C@H](O)[C@@]1(C)C(=O)[C@H](O)C3=C(C)[C@@H](O)C[C@@](O)([C@@H](OC(=O)c4ccccc4)[C@H]21)C3(C)C`: the Potency result was “inactive”. Consider `O=c1ccc2cc(O[C@@H]3O[C@H](CO)[C@H](O)[C@H](O)[C@H]3O)c(O)cc2o1`, for which the Potency is 16.1 µM (active). Take `CCOC(=O)C=C(C)C=CC[C@@H](C)CCCC(C)C`: the Potency result is “inactive”. Take `CC(C)[C@]12O[C@H]1[C@@H]1O[C@@]13[C@@]1(C)CCC4=C(COC4=O)[C@@H]1C[C@@H]1O[C@@]13C2=O`: the Potency entry is “inactive”. Turning to `Fc1cccc(Br)c1NC1=NCCN1`, the Potency result is “inactive”. Regarding `Cc1nn(C)c2c1C(c1ccccc1F)=NCC(=O)N2C`, the Potency result was “inactive”.

For the molecule `CCCCCCCCCCC(=O)O[C@H]1CC[C@H]2[C@@H]3CCC4=CC(=O)CC[C@]4(C)[C@H]3CC[C@]12C`, the Potency entry was “inactive”. Then `CC1(C)CC[C@]2(NC(=O)C(C)(F)F)CC[C@]3(C)[C@H](C(=O)C=C4[C@@]5(C)C=C(C#N)C(=O)C(C)(C)[C@@H]5CC[C@]43C)[C@@H]2C1`, with “inactive”.

Take `C/C=C(\C)C(=O)N[C@@H](c1ccccc1)[C@@H](O)C(=O)O[C@H]1C[C@@]2(O)[C@@H](OC(=O)c3ccccc3)[C@@H]3[C@]4(OC(C)=O)CO[C@@H]4C[C@H](O)[C@@]3(C)C(=O)[C@H](OC(C)=O)C(=C1C)C2(C)C`: the Potency entry is “inactive”.
